Screening data as filed in PubChem BioAssay.
D1 antagonist – antagonists of human D1 dopamine receptor | P21728 | HEK293 TREx D1 cells, calcium flux, dopamine EC80; active compounds read low | activity change, negative = inhibition, % at 10 µM | actives 3.2% (n = 360,000); in the data active = activity change below about -30%; note: % is set by controls: 0 for no effect and ±100 for the full control effect
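Antagonism measured as reduced calcium response to an EC80 dopamine addition following 180 s compound pre-read; cells were inducible HEK293 Trex D1 plated overnight at 30 C, read kinetically at 1 cycle/sec.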
D3 ag – D3 dopamine receptor (human) agonism; D3R DiscoveRx beta-arrestin cells, luminescence, 90 min; max activation, %; AID 652048; actives 0.58% (n = 410,000); in the data active = max activation above about 30%; note: 0% is about no effect
Target sequence (P35462 whole entry, looked up): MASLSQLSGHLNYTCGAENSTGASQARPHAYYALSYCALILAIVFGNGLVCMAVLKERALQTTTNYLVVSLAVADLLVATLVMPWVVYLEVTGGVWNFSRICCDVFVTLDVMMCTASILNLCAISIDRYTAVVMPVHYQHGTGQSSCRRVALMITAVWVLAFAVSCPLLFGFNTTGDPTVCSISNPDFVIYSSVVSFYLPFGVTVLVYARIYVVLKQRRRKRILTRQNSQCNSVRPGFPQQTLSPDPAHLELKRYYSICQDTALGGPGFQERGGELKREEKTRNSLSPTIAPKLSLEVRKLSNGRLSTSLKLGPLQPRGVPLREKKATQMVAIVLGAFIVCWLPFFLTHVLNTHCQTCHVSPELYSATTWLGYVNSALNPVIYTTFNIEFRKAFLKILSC
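Agonist mode: compounds and dopamine controls were applied to plated cells for 90 min at 37 degrees C after an overnight attachment at 1500 cells/well. Luminescent read-out followed 30 - 60 minutes at room temperature with DiscoveRx detection reagent.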
D1 PAM – potentiators of human D1 dopamine receptor | HEK293 TREx D1 cells, calcium flux, dopamine EC20 potentiation | actives 0.036% (n = 360,000) | AID 504651 | potentiation, % at 10 µM | P21728; in the data active = potentiation above about 30%; note: 0% is about no effect
DRD3 antagonist – D3 dopamine receptor (human) antagonism; max response, negative = inhibition, %; actives 2.5% (n = 360,000); P35462; D3R cells, DiscoveRx beta-arrestin luminescence, antagonist mode; active compounds read low; in the data active = max response below about -50%; inconclusive = no clear call, values can overlap the other calls; note: % is set by controls: 0 for no effect and ±100 for the full control effect
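Cells plated overnight at 1500 cells/well, then exposed to library compounds with dopamine controls for 90 minutes at 37 degrees C. DiscoveRx reagent added for 30–60 minutes at room temperature; luminescence read, quantitative HTS format.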
D1 agonist – agonists of human D1 dopamine receptor; P21728; HEK293 T-REx D1 cells, calcium flux, agonist mode; activation, % at 2 µM; actives 1% (n = 360,000); AID 504660; in the data active = activation above about 30%; note: 0% is about no effect
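Tetracycline-induced HEK293 TREx D1 cells, force-coupled to calcium signalling, were dye-loaded with a no-wash calcium kit. Compound was pin-added after a 10 s baseline. Fluorescence was read kinetically at 1 cycle/s for 180 s, with calcium rises flagged as agonism.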
The depositor's hits bear a star; ? = inconclusive; nt = no result shown; ! = not confirmed by another sample. Rows were chosen to be rich in hits. Some 6.1% of all compounds tested hit in one or more screens of this group.

SMILES	D1 antagonist	D3 ag	D1 PAM	DRD3 antagonist	D1 agonist
Cc1ccc(NC(=O)COC(=O)CCCC2=NS(=O)(=O)c3ccccc3N2)cc1C	-6	7	8	6	2
COc1ccc(C(=O)c2sc3nc(-c4ccc(C)cc4)cc(C(F)(F)F)c3c2N)cc1	-4	-10	-5	nt	90*
NC(=O)C1=C[C@H](c2ccc(C(F)(F)F)cc2)C[C@H](OCc2ccc(CO)cc2)O1	-8	-17	3	-2	2
COc1cc2nc(N3CCN(C(=O)c4ccco4)CC3)nc(N)c2cc1OC	-32*!	nt	-5	nt	1
COC(=O)CC(NS(=O)(=O)c1cccs1)c1ccc2c(c1)OCO2 (stereo unspecified)	-56*	2	4	-11	0
O=C(NCC(c1cccnc1)N1CCN(Cc2ccccc2)CC1)C(=O)Nc1ccc(Cl)cc1 (stereo unspecified)	-17	-15	-2	nt	3
O=C(CN1CCN(Cc2ccccc2)CC1)c1ccc(Br)cc1	2	-35	2	-62*	-1
Cc1ccccc1C(=O)NC1CC2CCC(C1)N2Cc1ccccc1 (stereo unspecified)	-24	-17	-9	-86*	0
COc1ccc(Nc2c3c(nc4ccccc24)CCC3)cc1	-26	-15	-11	-2	8
Cc1nc(NC(=O)c2ccccc2)sc1C1(C)CC(c2ccccc2F)=NO1 (stereo unspecified)	-33*	12	-2	0	1
COc1ccc(/C=C/C(=O)N2c3ccccc3Sc3ccc(C(F)(F)F)cc32)cc1	-40*	1	-8	-6	13
S=C1NCCc2ccc(Cl)cc2C1c1ccccc1Cl (stereo unspecified)	-9	-2	-4	-71*	-1
CCc1nc2ccc(C(=O)NCCCN3CCN(c4ccccc4F)CC3)cc2nc1CC	-32*	18	-8	-66*	2
CCCCN(CC)CCCNC(=O)c1cc2cc3ccc(OC)cc3nc2o1	11	-1	-4	-72*	1
CCOc1ccc(OCC)c(Nc2cc(C)nc3nc(-c4ccco4)nn23)c1	0	4	0	nt	-1
COc1cc(N2C(=O)C=CC2=O)c(OC)cc1Cl	-23	-30	-6	-89*	3
Cc1ccc(NC(=O)CCN2C(=O)NC3(CCCC3)C2=O)c(C)c1	-34*	-2	-14	?	2
Cc1cccc(COC(=O)Nc2ccc(NC(=O)c3ccccc3Cl)cc2)c1	-56*	-6	-8	26	9
Cc1onc(-c2ccccc2)c1C(=O)NNC(=S)NC(=O)/C=C/c1ccccc1	-8	-12	-3	-10	34*
COc1ccccc1-c1nnc(NC(=O)c2ccc(S(=O)(=O)N3CCOCC3)cc2)o1	-17	-9	-2	-18	3
O=C1c2ccccc2C(=O)N1CCCCN(C(=O)c1cc([N+](=O)[O-])cc([N+](=O)[O-])c1)c1ccc(Cl)cc1	-51*	9	-9	0	1
Cc1ccccc1COC(=O)CCCC1=NS(=O)(=O)c2ccccc2N1	-1	3	-3	-8	31*
CC(=O)Nc1ccc(-c2ccnc3c2CC(C)(C(=O)Nc2cccc(Oc4ccccc4)c2)O3)cc1 (stereo unspecified)	nt	-19	nt	-66*	nt
COc1cc(CN2CCC(C(=O)NC(c3ccc(F)cc3)c3ccc4ccccc4n3)CC2)cc(OC)c1 (stereo unspecified)	nt	-24	nt	-68*	nt
COc1ccc(Cn2c(CO)cnc2SCc2cccc(C)c2)cc1	6	-1	2	nt	10
SMILES	D1 antagonist	D3 ag	D1 PAM	DRD3 antagonist	D1 agonist
O=C(Nc1nc(-c2ccccc2)cs1)c1ccccc1NS(=O)(=O)c1ccc(F)cc1	-48*	2	-6	1	15
Cc1nc(N2CCCC2)ncc1C(=O)N1CCN(c2ccc(Cl)cc2)CC1	-2	3	0	nt	4
O=C(NCc1ccccc1)c1ccc(N2CCC3(CC2)CC(c2ccccc2)=NO3)c([N+](=O)[O-])c1	-24	9	-8	1	3
COc1ccccc1N=c1scc(-c2ccc3c(c2)NC(=O)CO3)n1CC1CCCO1 (stereo unspecified)	1	-13	-6	-75*	3
C/C(=N\NC(=O)COc1cccc2ccccc12)c1cccs1	6	1	0	2	8
O=C(Nc1cccc(S(=O)(=O)N2CCCCC2)c1)C1=NN(c2ccccc2)C(=O)CC1	1	-6	nt	-10	8
COC(=O)C1=C(C(=O)c2ccccc2)C(c2cccs2)n2nnnc2N1 (stereo unspecified)	-14	0	-2	-60*	1
CC(=O)c1c(C)[nH]c(C(=O)CN(C)CC(=O)Nc2ccccc2Cl)c1C	nt	-10	nt	1	nt
O=C1C2C(c3cccc(/C=C/c4ccccc4)c3)CC=CC2C(c2ccc(C(F)(F)F)cc2)N1Cc1ccccc1 (stereo unspecified)	36	-8	-4	-12	5
COc1ccc(C(=O)C(C)[n+]2ccc(C)c3ccccc32)cc1[N+](=O)[O-] (stereo unspecified)	-25	-9	-7	-19	52*
CCOCc1c(C(=O)Nc2cc(OCC)c(N3CCOCC3)cc2OCC)oc2ccccc12	1	12	-4	63	2
COc1ccc(-c2noc(-c3ccc(N4CCN(C)CC4)c([N+](=O)[O-])c3)n2)cc1	-14	-15	-1	nt	7
Cc1c(C(=O)Nc2ccc(F)cc2)oc2ccc(S(=O)(=O)N3CCC4(CC3)OCCO4)cc12	0	65*	-4	29	14
O=C(Nc1ccc(N2CCN(C(=O)c3ccco3)CC2)cc1)c1ccc(Br)cc1	-32*	12	-11	15	0
Cc1ccc(-n2ccn(CC(=O)c3ccc(F)cc3)c(=O)c2=O)cc1C	-1	-2	-3	nt	3
CCc1nnc(NC(=O)CSc2nnc(CNc3cccc(C)c3)n2-c2ccccc2)s1	-31*	2	-3	7	1
Cc1c(Cl)cccc1NC(=O)C(C)n1nc(C)c2c(C)n(-c3ccccc3)nc2c1=O (stereo unspecified)	9	-6	-2	nt	2
Cn1nnnc1SCC(=O)Nc1ccc(Oc2ccc(Cl)cc2)cc1	-30*	-3	-2	-6	10
CCOC(=O)c1ccc(NC(=O)c2ccc3c(c2)CCN3S(=O)(=O)c2ccc(Cl)cc2)cc1	-13	-6	-2	nt	6
Cc1cccc(Oc2coc3cc(OCC(=O)NC4CCCCC4)ccc3c2=O)c1	-8	1	-3	nt	9
Cc1ccc2oc(=O)c3cnn(CC(=O)NCCCOC(C)C)c3c2c1	1	2	nt	-84*	1
N=c1sccn1CC(=O)Nc1ccc(S(N)(=O)=O)cc1	4	2	-3	1	2
O=C(Nc1ccc(S(=O)(=O)N(Cc2ccccc2)c2ccccc2)cc1)c1ccc([N+](=O)[O-])cc1	-1	-14	2	nt	0
CCCN(C(=O)Cn1c(=O)oc2cc(Cl)ccc21)c1ccc(C(C)C)cc1	-7	-16	1	nt	5
CCn1cc2nc(SCC(=O)Nc3cc(OC)ccc3OC)n(Cc3ccc(Cl)cc3)c(=O)c2n1	12	-6	5	nt	1
CCCN(CCC)c1nc(-c2ccccn2)nc2ccccc12	25	-9	-3	?	0
